Measured values from PubChem BioAssay AID463173 (ICCB-Longwood Screening Facility, Harvard Medical School, 2010).
The campaign covered roughly 52,000 compounds. About 1,700 (3.3%) were called active. Only a selection was taken, and actives are over-represented in it overall. Unmarked numbers belong to inactive results. Cut-off read from the data, not from the text of the source: active = survival mostly below about 52% (no sharp cut-off); inactive = mostly above about 56%.

The molecules below were run on Wild type (assay: S. aureus survival, RN4220 and DeltatarO strains – OD600, teichoic acid synthesis inhibitors, primary screen (AID 463173)). Conditions: S. aureus RN4220 wild type/DeltatarO growth, OD600, 18 h, hits give low values, screened at 18.75 µg/mL (by protocol).

Q: Which survival does the source give for `Cc1ccc2sc(N3CCN(C(=O)CCS(=O)(=O)c4ccc(F)cc4)CC3)nc2c1C` here?
A: 82%

Q: For `CC(C)c1ccc(Cn2c(COc3ccccc3)nc3ccccc32)cc1`, which survival is on record?
A: -1% (active)

Q: How did the survival turn out when `Cc1ccc(Nc2c(-c3ccc(N4CCOCC4)cc3)nc3c(C)cccn23)cc1` was run?
A: 83%

Q: For `Cc1cccc(Cc2c(C)nc3c(-c4ccccc4)c(C)[nH]n3c2=O)c1`, which survival is on record?
A: 4% (active)

Q: `COc1ccc(-c2nc3cc(N=Cc4ccccc4O)ccc3o2)cc1` was tested. Which survival did it give?
A: 111%

Q: How did the survival turn out when `COc1ccc(C(=O)Nc2ccc(-c3nnc4n3CCCCC4)cc2)cc1OC` was run?
A: 65%

Q: `O=C1c2[nH]nc(-c3ccccc3O)c2C(c2ccc(Cl)cc2)N1Cc1ccco1` (stereo unspecified) was tested. Which survival did it give?
A: -1% (active)

Q: With `Cc1ccc(NC(=O)c2ccc(-c3cccc(Cl)c3C)o2)cc1` as the molecule, how does the survival read?
A: 1% (active)

Q: `COc1ccc(S(=O)(=O)NCC(c2ccc(N(C)C)cc2)N2CCc3ccccc32)cc1` (stereo unspecified) was tested. Which survival did it give?
A: 73%

Q: How did the survival turn out when `CCCCN1C(=O)CN(C2CCCCCC2)C(=O)C1c1ccc(OCCC)c(OC)c1` (stereo unspecified) was run?
A: 87%

Q: `CN(C(=O)Nc1cn(C)c(=O)c2ccccc12)c1ccccc1` was tested. Which survival did it give?
A: -6% (active)

Q: Which survival does the source give for `Clc1ccc(C(c2ccccc2)c2c[nH]c3ccccc23)s1` (stereo unspecified) here?
A: 4% (active)

Q: `CCCSCCCNC(=O)c1cc2n(n1)CCCN(Cc1ccc(C)cc1)C2=O` was tested. Which survival did it give?
A: 113%

Q: How did the survival turn out when `Cc1ccc2nc(COc3ccccc3NC(=O)c3ccc(F)cc3)cc(=O)n2c1` was run?
A: -3% (active)

Q: For `O=C(Nc1cccc(C(F)(F)F)c1)C1CCN(S(=O)(=O)c2cccs2)CC1`, which survival is on record?
A: 92%

Q: Which survival does the source give for `COc1ccc2c(c1)-c1nc(NC(=O)c3ccccc3F)sc1CC2` here?
A: -1% (active)

Q: Which survival does the source give for `CC(C)OCCCn1c(=O)c2ccccc2n2c(-c3cc(Cl)ccc3O)nnc12` here?
A: 94%

Q: With `COc1ccc(CCNc2nc(-c3ccc(OC)c(OC)c3)cc(C(F)(F)F)n2)cc1OC` as the molecule, how does the survival read?
A: 0% (active)

Q: `CCOc1cc(C2c3c(-c4ccccc4O)n[nH]c3C(=O)N2Cc2cccnc2)ccc1O` (stereo unspecified) was tested. Which survival did it give?
A: 89%

Q: With `Cc1ccc(CSc2cn(CC(=O)N3CCCCC3)c3ccccc23)cc1` as the molecule, how does the survival read?
A: 90%

Q: How did the survival turn out when `CCOc1cccc2sc(NC(=O)c3ccc(S(=O)(=O)N4CCCCC4)cc3)nc12` was run?
A: 75%

Q: For `CC(Oc1ccc(F)cc1)C(=O)Nc1nc(-c2ccc(F)cc2)ns1` (stereo unspecified), which survival is on record?
A: -1% (active)

Q: Which survival does the source give for `COc1ccc(C)cc1NC(=O)N(Cc1ccc(C)o1)C1CCN(C(C)=O)CC1` here?
A: 0% (active)

Q: With `CCOC(=O)C1CCC(CN(Cc2ccc(Cl)cc2)S(=O)(=O)c2cc(Cl)cc(Cl)c2)CC1` (stereo unspecified) as the molecule, how does the survival read?
A: 59%

Q: `O=C(c1ccccc1)C(C(=O)N1CCCCC1)n1ccccc1=O` (stereo unspecified) was tested. Which survival did it give?
A: 113%

Q: For `O=C(NCCc1csc2nc(-c3ccccc3F)nn12)C(=O)Nc1cc(F)ccc1F`, which survival is on record?
A: 63%

Q: How did the survival turn out when `COc1ccccc1OC(C)C(=O)N1CCN(CCc2ccccn2)CC1` (stereo unspecified) was run?
A: 82%

Q: Which survival does the source give for `CCOC(=O)C1CCCN(C(=O)c2[nH]c3ccccc3c2Sc2ccc(Cl)cc2)C1` (stereo unspecified) here?
A: 75%

Q: For `Cc1ccc(-n2ncc3c(Nc4ccc(Oc5ccccc5)cc4)ncnc32)cc1`, which survival is on record?
A: 74%

Q: With `COc1ccccc1NC(=O)CN(c1ccc(C(C)C)cc1)S(=O)(=O)c1c(C)noc1C` as the molecule, how does the survival read?
A: 88%

Q: For `Cc1cn(C)c(CC(=O)N2CCN(c3ccc(F)cc3)CC2)c1C(=O)O`, which survival is on record?
A: 133%

Q: `CCC(C(=O)OCc1cc(=O)n2nc(CCOC)sc2n1)c1ccccc1` (stereo unspecified) was tested. Which survival did it give?
A: 136%

Q: Which survival does the source give for `NC1=NC(c2cccc(Cl)c2)n2c(nc3ccccc32)N1` (stereo unspecified) here?
A: 97%

Q: Which survival does the source give for `Cc1cccc(CNC(=O)c2cnc3sc(N4CCOCC4)nn3c2=O)c1` here?
A: 119%

Q: How did the survival turn out when `Cc1cc(C(=O)N2CCN(c3cc(Cl)ccc3C)CC2)c2c(C)nn(-c3ccccc3)c2n1` was run?
A: 136%

Q: How did the survival turn out when `Cc1cc(NC(=O)c2oc3c(c2C)-c2[nH]ncc2CC3)ccc1Br` was run?
A: 1% (active)

Q: How did the survival turn out when `Cc1c(Cl)cccc1-n1ncc(C(=O)Nc2ccc(F)cc2F)c1C1CCN(C(=O)OC(C)(C)C)CC1` was run?
A: 71%

Q: `Cc1ccccc1OCC(=O)OC1CCCN(C)C1` (stereo unspecified) was tested. Which survival did it give?
A: 90%

Q: How did the survival turn out when `COc1ccc(OC)c(C(=O)CC2(O)C(=O)N(Cc3ccccc3C)c3ccccc32)c1` (stereo unspecified) was run?
A: 118%

Q: `Cc1cn2c(=O)cc(COc3cccc(NC(=O)c4ccccc4Cl)c3)nc2s1` was tested. Which survival did it give?
A: 88%

Q: `Cc1nn(CC(=O)NCc2ccc(N(C)C)cc2)c(=O)c2c(C)n(-c3ccc(Cl)cc3)nc12` was tested. Which survival did it give?
A: 95%

Q: For `Cc1ccc2nc(NC(=O)CSc3nccn3Cc3ccc(Cl)cc3)sc2c1`, which survival is on record?
A: 72%

Q: With `O=C(Nc1cccs1)Nc1cc(C(F)(F)F)ccc1Cl` as the molecule, how does the survival read?
A: 26%

Q: For `Cc1ccccc1OCC(=O)OCc1cc(=O)n2ccsc2n1`, which survival is on record?
A: 82%

Q: How did the survival turn out when `COc1cccc(CNC(=O)CC(c2ccc(F)cc2)N2Cc3ccccc3C2=O)c1` (stereo unspecified) was run?
A: 82%

Q: Which survival does the source give for `COc1cccc(NC(=O)Cn2nc(N3CCN(c4ccccc4)CC3)ccc2=O)c1` here?
A: 85%

Q: With `COc1ccc(C(=O)NCC(c2ccco2)S(=O)(=O)c2ccc(F)cc2)cc1` (stereo unspecified) as the molecule, how does the survival read?
A: 74%

Q: `Cc1oc(-c2ccc(Cl)cc2)nc1CN1CCCC(C(=O)NCCc2ccccc2)C1` (stereo unspecified) was tested. Which survival did it give?
A: 29%

Q: With `CCOc1cccc(C(=O)Nc2cc(C)c(O)c(-c3nc4ncccc4o3)c2)c1` as the molecule, how does the survival read?
A: 84%

Q: `O=C(CSCc1ccccc1Cl)N/N=C/c1ccc(O)cc1O` was tested. Which survival did it give?
A: 122%

Q: With `CSc1cccc(NC(=O)c2cccc(N3CCCS3(=O)=O)c2)c1` as the molecule, how does the survival read?
A: 115%

Q: With `CC(C)c1ccc(-c2nnn(CC(N)=O)n2)cc1` as the molecule, how does the survival read?
A: 115%

Q: How did the survival turn out when `Cc1cccc2nc(-c3ccccn3)c(Nc3ccc(F)cc3)n12` was run?
A: 4% (active)

Q: How did the survival turn out when `O=C(COCc1cc(-c2ccco2)on1)Nc1cccc(Cl)c1Cl` was run?
A: 0% (active)

Q: How did the survival turn out when `Cc1cccc(NC(=O)c2c(NC(=O)c3ccccc3)sc3c2CCC3)c1` was run?
A: 80%

Q: With `COc1ccc(-n2nc3c(N4CCC(C(=O)NC5CCCCC5)CC4)nnc(C)c3c2C)cc1` as the molecule, how does the survival read?
A: 73%

Q: With `COc1ccc(-c2noc(CN(C)S(=O)(=O)c3c(C)cc(C)cc3C)n2)cc1OC` as the molecule, how does the survival read?
A: 78%

Q: How did the survival turn out when `CCCCOc1cccc(C(=O)Nc2sc3c(c2C(=O)OCC)CCCC3)c1` was run?
A: 72%

Q: For `Cc1ccccc1C(=O)Nc1sc2c(c1C(=O)N1CCC(C)CC1)CCCC2`, which survival is on record?
A: 64%

Q: How did the survival turn out when `O=C(NCc1ccccc1Cl)C1CCN(S(=O)(=O)c2ccc3c(c2)CCCN3C(=O)C2CCC2)CC1` was run?
A: 80%

Q: For `CCOc1ccc(-c2c(C)nn3c(C)c(C(=O)Nc4cc(C)cc(C)c4)cnc23)cc1OCC`, which survival is on record?
A: 133%

Q: Which survival does the source give for `COc1ccc(CNC(=O)c2cc(Nc3ccc(C)cc3C)nc3ccccc23)cc1` here?
A: 91%

Q: For `O=S(=O)(NCCc1csc2nc(-c3ccc(Cl)cc3)nn12)c1cccs1`, which survival is on record?
A: 72%

Q: For `CCOC(=O)C1CCN(c2cc(C)c(C#N)c3nc4ccccc4n23)CC1`, which survival is on record?
A: 99%

Q: `CCCCNC(=O)C1CCN(c2nc3ccccc3nc2C(F)(F)F)CC1` was tested. Which survival did it give?
A: 82%

Q: Which survival does the source give for `Cc1ccc(CNC(=O)CCC(=O)N2CC3CCCN3c3ccccc32)cc1` (stereo unspecified) here?
A: 82%
